# Assay results: article PMC12136788
# Where a chain is given by its changes, count along the chain named. Whole data set: some 24,000 sequences, median “enrichment r” near 0.99, cut for the highest 2% near 3.7. The full list was thinned out, with the highest values kept by preference.
# T1: UNK ZnF1-3 (human, UniProt Q9C0B0 31-174)
# T1 sequence: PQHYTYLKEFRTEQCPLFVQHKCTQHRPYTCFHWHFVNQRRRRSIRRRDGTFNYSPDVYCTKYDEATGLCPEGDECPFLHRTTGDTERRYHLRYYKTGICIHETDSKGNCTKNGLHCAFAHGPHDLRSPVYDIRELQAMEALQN
# B1: chr7:75932113:75932114:+_ENSG00000106211_ENST00000248553|hu_mus|FALSE|FALSE (ssRNA)
# RNA: GGGAGUUCUACAGUCCGACGAUCCUGCGACCACUCAUCGGGCAACCGGGGCACCCCGAAAGCUUGAUCGAAGAGGCGGCUGUGUGCAGGGUACCAGUCCCGGAAUGGUUCCCAGCUCGGGCUCCGCAGCAGCGAGAAGGGCACCAACAGAGGAUUGAGCAUCA
# B2: chr16:45382771:45382772:-_ENSMUSG00000022661_ENSMUST00000163230|mus_mus|mus_mus_mus_hu_True|28_88 (ssRNA)
# RNA: GGGAGUUCUACAGUCCGACGAUCCUGGGUCAUGUUAUAAGACAAAUGGAUAGGGAGGGCAUGCUUCUCAAAAAAUGUGAGCUAUUGUCUAAGACUAACAAUAUUUACUAAGUGCUAAAAAUAAGUUAAAUGAAUAAGUUAAGACAACAGAGGAUUGAGCAUCA
# B3: chr16:45382771:45382772:-_ENSMUSG00000022661_ENSMUST00000163230|mus_mus|mus_mus_mus_hu_True|18_28 (ssRNA)
# RNA: B2 RNA with U50C, A117U, U121A, A123U, G124A, U125A, U126G
# B4: chr16:45382771:45382772:-_ENSMUSG00000022661_ENSMUST00000163230|mus_mus|mus_mus_mus_hu_True|28_78 (ssRNA)
# RNA: B2 RNA with U50C, G57A, C66U
# B5: chr16:45382771:45382772:-_ENSMUSG00000022661_ENSMUST00000163230|mus_mus|mus_mus_mus_hu_True|28_68 (ssRNA)
# RNA: B2 RNA with U50C, C68G, A69U, A73G
# B6: chr1:225611761:225611762:-_ENSG00000143815_ENST00000272163|hu_mus|hu_hu_hu_mus_True|78_108 (ssRNA)
# RNA: GGGAGUUCUACAGUCCGACGAUCCCAGGCCAUCGACCUCUGACCACUUCACCCUCAGCAAAUUUCCUACUUGGCAUUUUCUAAAAUUAGUCUGGCCGCGCUCCGGCGGGAACUCCAGCCACUCCAGGACAGUCACCAGCAGCCCAACAGAGGAUUGAGCAUCA
# B7: 71781198_71781318_2220_CDS_ENSMUSG00000008305_ENSMUST00000030095|mouse|control|control (ssRNA)
# RNA: GGGAGUUCUACAGUCCGACGAUCCACGCAGCUCUCGUGGAGGUGCAGCUGGUACUUGUCAGGCUUGUUCACAUGCAGAACUUCCACGUUGCUGCUUUCCAUGCCCACAGCAAGCCACUCCCCAGUUGGGCAAUAUCCCAAAGACAACAGAGGAUUGAGCAUCA
# B8: chr3:57561382:57561383:-_ENSG00000168374_ENST00000303436|hu_hu|FALSE|FALSE (ssRNA)
# RNA: GGGAGUUCUACAGUCCGACGAUCUAGCAGCACUGCAUCUCUCAAUUCAUCUACCAGAAGCAUUUUCUGCAGCUCAUCUGCUACUUCCUGAAUUCUUUCACGAUCGUUGCUAUCUACCACAAAAAUAAGACCCUGGGUAUUCUGCAACAGAGGAUUGAGCAUCA
# B9: chr1:163295886:163295887:+_ENSG00000143228_ENST00000271452|hu_mus|motif|central (ssRNA)
# RNA: GGGAGUUCUACAGUCCGACGAUCGGUUUUUGCCAUCUGCUCCUGUUAAUAAUUUAUUGCGAAUAUGAACCACAAGCUCAGCGGCAUUGUAUCUGGGGAAUGACAAAGUUUCCAUUAUGGGAGUCUCCUCCCUGAGUAUUGUUGCAACAGAGGAUUGAGCAUCA
# B10: chr6:29525140:29525141:-_ENSMUSG00000012535_ENSMUST00000012679|mus_hu|FALSE|FALSE (ssRNA)
# RNA: GGGAGUUCUACAGUCCGACGAUCGUUAGUUUUGUACAAAUGUUCCCCCAGUCGGUACCAAAAGUUAAAUGAAAUUUCUACUACCUCAUAUUGAGGAUGGCCUGCACAGAUAAGCAGCAGCUCCAGAGUUCGAAGGUCCCCAAGCAACAGAGGAUUGAGCAUCA
# B11: chr1:36770067:36770068:+_ENSG00000054118_ENST00000354618|hu_hu|motif|central (ssRNA)
# RNA: GGGAGUUCUACAGUCCGACGAUCUCUUUCAAGAAUCAAAGUUUCCCAAAUUAAAUGUUUCUAAUAUUACUACAUAUGCCGGAAAAAAGAAAAAAAAAAAAAAAAAGGAGGGGGCUUUUAAAAUCAGGACAGGGGAAAAGAGAUCAACAGAGGAUUGAGCAUCA
# B12: chr1:36770067:36770068:+_ENSG00000054118_ENST00000354618|hu_mus|FALSE|FALSE (ssRNA)
# RNA: GGGAGUUCUACAGUCCGACGAUCUUAAGAGUCAAAGUUGCCCAAAUUAAAAUCUUUACACUAAUAUUACUAUAUAUCCCCUAAAAAGAAGAAAAAGAAAAAAGGAUUUCUUAAUAAAACUCAGGACAGGAAGAGACUGAAAACCAACAGAGGAUUGAGCAUCA
# B13: chr7:155493584:155493585:+_ENSG00000184863_ENST00000401878|hu_mus|FALSE|FALSE (ssRNA)
# RNA: GGGAGUUCUACAGUCCGACGAUCAGAAAGUUCCAAAGUUUCUGGAAUGUUCCUUCUCUCUCUAGUUACAUCUGAAAGCCUAAUAAUUGUUCCUUCUUUCCUUUCAGUUUUAAAACGUAAUCGUCCAGAUUCUUCAUCAUCAUCCAACAGAGGAUUGAGCAUCA
# B14: chr19:16212804:16212805:+_ENSG00000167460_ENST00000300933|hu_hu|motif|central (ssRNA)
# RNA: GGGAGUUCUACAGUCCGACGAUCAGGAAAUAUGCAAAAGAACAUCACAUCAAGGAUCAAUUAAUUACCAUCUAUUAAUUACGGUAUGUGGGUAAUUAUGACUAUUUCCCAAGCAUUCUACGUUGACUGCUUGAGAAGAUGUUUCAACAGAGGAUUGAGCAUCA
# B15: chr1:36770067:36770068:+_ENSG00000054118_ENST00000354618|hu_hu|FALSE|FALSE (ssRNA)
# RNA: B11 RNA with G80U, G81A
# B16: chr1:201104638:201104639:-_ENSG00000116857_ENST00000367334|hu_hu|FALSE|FALSE (ssRNA)
# RNA: GGGAGUUCUACAGUCCGACGAUCAGAGAUCAGAGACCACAUCCCUCUUCCCUAAUCAAAAUAGCCAAGUACAACAUUUCUAAAGUUAGGGAGAAGGAGGAAAAAUGCCACAGGCUUUUAAAGGGAAGACUGGAACCGAGGGAACAACAGAGGAUUGAGCAUCA
# Target: T1, UNK ZnF1-3
# Assay: nsRBNS (natural sequence RNA bind-n-seq); RBNS binding buffer (assumed for nsRBNS): 25 mM Tris pH 7.5, 150 mM KCl, 3 mM MgCl2, 0.01% Triton X-100, 500 ug/ml BSA, 20 U/ml SUPERase-In, 4 C; UNK is unkempt and MSI1 is Musashi-1; names of the RNAs are library labels; protein concentration not given here; high values mean tight binding
row,Binder,binding signal
1,B1,1.04 enrichment R
2,B2,5.11 enrichment R
3,B3,9.98 enrichment R
4,B4,12.8 enrichment R
5,B5,6.96 enrichment R
6,B6,1.33 enrichment R
7,B7,0.78 enrichment R
8,B8,0.947 enrichment R
9,B9,1.12 enrichment R
10,B10,0.862 enrichment R
11,B11,3.96 enrichment R
12,B12,2.39 enrichment R
13,B13,0.81 enrichment R
14,B14,0.67 enrichment R
15,B15,4.92 enrichment R
16,B16,2.05 enrichment R
